Experimental data reported in publication PMC12136788.
Residue numbers refer to the chain shown, from its start. Over roughly 24,000 sequences, “enrichment r” has its median near 0.99; the highest 2% begin near 3.7. The entries come from a sample that favours the highest values as a whole.

T1: UNK ZnF1-3 (human, UniProt Q9C0B0 31-174)
T1 sequence: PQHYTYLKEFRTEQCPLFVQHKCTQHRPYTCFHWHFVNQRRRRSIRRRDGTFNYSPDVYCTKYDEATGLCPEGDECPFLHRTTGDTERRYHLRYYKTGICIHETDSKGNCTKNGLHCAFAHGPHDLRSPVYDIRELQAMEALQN

B1: chr17:64801638:64801639:+_ENSG00000154229_ENST00000413366|hu_mus|hu_hu_hu_mus_False|78_78 (ssRNA)
RNA: GGGAGUUCUACAGUCCGACGAUCUAUAUAUAUAUAUACAUAUGUACACAUAUAUAGUAAGAGCCUAGUUAAACGUGUAAAGUAGCCAUUCAUUUUUAAAAUUACAUCUACAUUAAAAAAUUAAUAUAUCUGAUAGAGUGCCAGCAACAGAGGAUUGAGCAUCA
B2: chr3:148802587:148802588:-_ENSG00000071794_ENST00000310053|hu_mus|hu_hu_hu_mus_False|28_38 (ssRNA)
RNA: GGGAGUUCUACAGUCCGACGAUCUCCAACAACUUGUCCUCUCAUAGUUCCAAAUAAAACCAAAUCUUGCUCUUCAUCACUCGUUAGGAAGUCAUCUGGAGGGAUAACAUCUUGGAAUUCAAAAUGUGGCAAGAAAGUUGAGUACAACAGAGGAUUGAGCAUCA
B3: chr3:95023916:95023917:-_ENSMUSG00000053192_ENSMUST00000065482|mus_mus|motif|central (ssRNA)
RNA: GGGAGUUCUACAGUCCGACGAUCUAAAUAAAUAAAUAAAUAAAUAUAGAUAGAUAAAUAAGUACGUACAUACAUACAAACCGGCAAUUCAAUUGGCAGAUUCAUCAGCACCACCAGCACAAUAGAGGGAAGAGAACAAGAUUACAACAGAGGAUUGAGCAUCA
B4: chr1:34870196:34870197:-_ENSMUSG00000037503_ENSMUST00000047534|mus_hu|motif|central (ssRNA)
RNA: GGGAGUUCUACAGUCCGACGAUCAUCUGAGCUCAUCUCAUCAGAUUGCAUAAAAAAUUAAAAUAGUAUCAAUUGACACCGGACUGAACUGGCUCAGGAUGGAAAUUCCAUUCCUUGGCAUGGAUACGUAAGUUCAAUGCAGAGCAACAGAGGAUUGAGCAUCA
B5: chr3:95023916:95023917:-_ENSMUSG00000053192_ENSMUST00000065482|mus_mus|FALSE|FALSE (ssRNA)
RNA: B3 RNA with G82U, G83A
B6: 17587070_17598549_148_CDS_ENSMUSG00000015733_ENSMUST00000015877|mouse|control|control (ssRNA)
RNA: GGGAGUUCUACAGUCCGACGAUCGUGAAUGAUGAAUUUUGCUGCUAUACGAACCUUCUCCUCAUCGGACAACUGCUCCUCCAGAUCCGCCAUCUUCCUUCUGGCGACAGACCGUGGCGCUGGUGGCAGCAGCGGCCACCUGACCAACAGAGGAUUGAGCAUCA
B7: 33058320_33060047_1444_CDS_ENSG00000170266_ENST00000307363|human|control|control (ssRNA)
RNA: GGGAGUUCUACAGUCCGACGAUCUCCCUGGGGGAUCCCAUCCACAGCAACAUAUGCUCGAUCGUGGACUCCAUUGAGGGGUGAAGAGAGAGGUGCUGGGUUGCUGCAAUCUUGAGGAAGUGUUGUCCGGUACAGCACAAACCCCAACAGAGGAUUGAGCAUCA
B8: chr5:145543945:145543946:-_ENSG00000133706_ENST00000545646|hu_hu|hu_hu_hu_mus_True|18_98 (ssRNA)
RNA: GGGAGUUCUACAGUCCGACGAUCCUGAACGGCCAGUGGCGGGAAAUAAUCAAGCCAGUGCUCUGCUUCAGAAAACUUCACUAUGUCGUCAUCAGAGAGCCCAAGGGAUUUCAUAAUGCCCCACUGGUACUUAGAAGAUCCUGCCAACAGAGGAUUGAGCAUCA
B9: 74491169_74493004_2024_3pUTR_ENSMUSG00000020745_ENSMUST00000021091|mouse|control|control (ssRNA)
RNA: GGGAGUUCUACAGUCCGACGAUCAUCAACGGCACUCCCACACCUUUACUGUUUGAUCUACACUGCCAGUAACCACAUAGGGUGCCGUCUUAUGGAAAUCCAAGGAGGUAACAAAGUGUUCAUGCGCAUUGAGGGUCUUCAUGCCAACAGAGGAUUGAGCAUCA
B10: 72182037_72182157_980_3pUTR_ENSG00000148730_ENST00000373218|human|control|control (ssRNA)
RNA: GGGAGUUCUACAGUCCGACGAUCCCAGAGGAAAGAAAGGAAGUGGACCUCAAAACAGUGUCACAGGGUAACGCUACCAGAGUUGCACAAGCUGUGCUCUGUCCCGAGGGACGAAUACCUCAAGGUAAAAGGGAAAGCAGCUCUCAACAGAGGAUUGAGCAUCA
B11: chr10:36858571:36858572:-_ENSMUSG00000069662_ENSMUST00000092584|mus_mus|FALSE|FALSE (ssRNA)
RNA: GGGAGUUCUACAGUCCGACGAUCAUAAAAAAUUUUUAGUCGAAGAGAUCAAAAAAGCAGCAGCGCAGGAAGGAGGGAAAAAGGUGGAAAAGUCGAGCACAAAAAAGGAGCCCAAGUGUAGUUUUUUUAAAAAAAGAAGUAAUACAACAGAGGAUUGAGCAUCA
B12: chr10:36858571:36858572:-_ENSMUSG00000069662_ENSMUST00000092584|mus_hu|FALSE|FALSE (ssRNA)
RNA: GGGAGUUCUACAGUCCGACGAUCAUAAAAAAAUUUUAGUCGAAGAGAUCAAAAAGCAGCAGCACAGGAGGGAGGGAAAAAGGGUGGAAAAGUCGAGCACAAAAAAAGGAGCCCAAGUGUAGUUCGAAAAAAAAAGAAGUAAUACAACAGAGGAUUGAGCAUCA
B13: chr5:134790399:134790400:-_ENSMUSG00000060261_ENSMUST00000173341|mus_hu|FALSE|FALSE (ssRNA)
RNA: GGGAGUUCUACAGUCCGACGAUCGGGAGGCGAGAGGGGGCGAGGGGCCCGUGCGUGUCGGUCGCGCUCCUGUCACCGCCGCAUGGCCGCCCCGCAGGCAGGGCCUCGCUCAGCGCCUUGAUCCGAUCACUGGGGGACAGAGGCCAACAGAGGAUUGAGCAUCA
B14: chr22:19452774:19452775:-_ENSG00000070010_ENST00000399523|hu_hu|hu_hu_hu_mus_False|28_58 (ssRNA)
RNA: GGGAGUUCUACAGUCCGACGAUCCUUCUCAUUGUAGUUGAUAGCAAUCACAUCUCCAGUCGUCAGACAGGCGAAGUUCCUAAGUGCAUUUUCUAAUACCGCUUUAGGGUUGGUGAUAUCCAGGAAGUCUGGGCUCUGAGGCUGCAACAGAGGAUUGAGCAUCA
B15: chr14:59855892:59855893:+_ENSMUSG00000035469_ENSMUST00000043227|mus_hu|motif|central (ssRNA)
RNA: GGGAGUUCUACAGUCCGACGAUCUUCCAUUAUUACAUUAGAUGAAAAAAUCAAUUCAAAUAAGAGUUGUCAUAUCCUGCGGUGAUUAACAAAAAAACAAGUAGAAAAAUAAGAGAGUGUAUUUAAAAAAAAUAAUCAAAUGCUCAACAGAGGAUUGAGCAUCA
B16: chr3:119456006:119456007:-_ENSMUSG00000028134_ENSMUST00000029780|mus_hu|FALSE|FALSE (ssRNA)
RNA: GGGAGUUCUACAGUCCGACGAUCAAUAUGAAGUACACGAGAAGGAGCACCAUCCAUUUUAUCUUCUCCUUUAAAUUUUUUACUAUCAUUACCAUUGGCUGUAACUACCAUGCUGCUCAUAUUAGAGUUCGGACUACUGAGAACCAACAGAGGAUUGAGCAUCA
B17: chr2:42509997:42509998:+_ENSG00000143924_ENST00000318522|hu_hu|FALSE|FALSE (ssRNA)
RNA: GGGAGUUCUACAGUCCGACGAUCUCGCUGAGUUCUCUCCUCAUAAUUAAAUAGUACUACUACUGAUGCAAUGAAAUAAACUAUUUUCCCGGUCGGAAGAAGGUAAACAUUAGCUCUACAGUCCUUUCCUCGAUAACCAUAUGCCAACAGAGGAUUGAGCAUCA
B18: chr14:59855892:59855893:+_ENSMUSG00000035469_ENSMUST00000043227|mus_mus|motif|central (ssRNA)
RNA: GGGAGUUCUACAGUCCGACGAUCGCUUCCAUUAUUAUAUCAGAAGAAAACAUUAAUUUCAAUAAUAGUUUCUUGCUUUCGGUGAUUAUAACCAAAACCAAGUAGAAAAAUAAAAAGAUUGCAUUUAAAAAAAAUUUGCAAACCCAACAGAGGAUUGAGCAUCA
B19: 55555555_55559808_3342_CDS_ENSG00000115355_ENST00000336838|human|control|control (ssRNA)
RNA: GGGAGUUCUACAGUCCGACGAUCCAAAAGUUUAUACCUGUCAUCAGUACUUUGUUCAUCAUGUAAGAGUCGCUCCUUAUUUAACCCUAUCUUCUCAAGCUCAUGAGUUAAUUUUUCGAGAUCAUUGUUCAUCUGUUGGGUCUUCAACAGAGGAUUGAGCAUCA
B20: chr8:72542918:72542919:-_ENSMUSG00000031858_ENSMUST00000050561|mus_mus|FALSE|FALSE (ssRNA)
RNA: GGGAGUUCUACAGUCCGACGAUCAGCUAUCAAGCCAAGAGGAGCUGAGCUGGUCCCAUAACUGUCCUCCAUGGGAAAGCUAAAUAGCUGCCAGGAAGGAACCCUCUCAUUCAGGUCCAAUGGGACUUCUGCCUGAUGCUUAGGCAACAGAGGAUUGAGCAUCA
B21: chr7:141441981:141441982:+_ENSG00000106028_ENST00000265304|hu_mus|hu_hu_hu_mus_False|8_88 (ssRNA)
RNA: GGGAGUUCUACAGUCCGACGAUCCUCAUGUCUUACAAACUGACGAAGUACCUGUAACACAGGUCUUCGAAACAUGGCUUCUGUUUUUCUUACAACCUAAUCUUUAGGCUUUUCCUAAAGGAAAGAAUAACCCGAGCAAAAUGACAACAGAGGAUUGAGCAUCA
B22: chr5:159492046:159492047:+_ENSG00000113312_ENST00000231238|hu_hu|FALSE|FALSE (ssRNA)
RNA: GGGAGUUCUACAGUCCGACGAUCAGUCAGCUUGUAAAGCUUUUGUUAUCUUUGUUAUCUGUUAUUAUUUGGAUUUUGAACGAAAUUGAUGGAGUACGAGCCGGUAGAGGAAUCCUGUUUGAUCUGGAAAUUUUCCGUGGAGAGCAACAGAGGAUUGAGCAUCA

What follows are binders tested against T1, UNK ZnF1-3 (assay: nsRBNS (natural sequence RNA bind-n-seq); RBNS binding buffer (assumed for nsRBNS): 25 mM Tris pH 7.5, 150 mM KCl, 3 mM MgCl2, 0.01% Triton X-100, 500 ug/ml BSA, 20 U/ml SUPERase-In, 4 C; UNK is unkempt and MSI1 is Musashi-1; names of the RNAs are library labels; protein concentration not given here; high values mean tight binding).

With B1 as the binder, how does the binding signal read?
The binding signal was 1.53 enrichment R.

With B2 as the binder, how does the binding signal read?
The binding signal was 1.19 enrichment R.

Which binding signal does the source give for B3 here?
The binding signal was 19.9 enrichment R.

How did the binding signal turn out when B4 was run?
Its binding signal is 1.43 enrichment R.

Which binding signal does the source give for B5 here?
The binding signal was 7.35 enrichment R.

B6 was tested. Which binding signal did it give?
The binding signal was 0.822 enrichment R.

Which binding signal does the source give for B7 here?
The binding signal was 0.932 enrichment R.

With B8 as the binder, how does the binding signal read?
The binding signal was 0.932 enrichment R.

Which binding signal does the source give for B9 here?
Its binding signal is 0.744 enrichment R.

How did the binding signal turn out when B10 was run?
Its binding signal is 0.893 enrichment R.

B11 was tested. Which binding signal did it give?
The binding signal was 11.7 enrichment R.

B12 was tested. Which binding signal did it give?
Its binding signal is 4.29 enrichment R.

With B13 as the binder, how does the binding signal read?
The binding signal was 0.997 enrichment R.

B14 was tested. Which binding signal did it give?
The binding signal was 0.837 enrichment R.

With B15 as the binder, how does the binding signal read?
The binding signal was 6.68 enrichment R.

For B16, which binding signal is on record?
The binding signal was 4.17 enrichment R.

How did the binding signal turn out when B17 was run?
Its binding signal is 0.867 enrichment R.

Which binding signal does the source give for B18 here?
The binding signal was 4 enrichment R.

Which binding signal does the source give for B19 here?
Its binding signal is 0.637 enrichment R.

B20 was tested. Which binding signal did it give?
The binding signal was 1.1 enrichment R.

With B21 as the binder, how does the binding signal read?
Its binding signal is 0.719 enrichment R.

How did the binding signal turn out when B22 was run?
Its binding signal is 3.66 enrichment R.
